# A selection: hits, their analogues and other compounds. The true share with any hit is near 14%.
# Pf growth 96h: P. falciparum growth inhibition at 96 hours; P. falciparum luciferase reporter growth, 96 h; Potency, µM (series often up to 28.7 µM), for inactives: at the top dose activity change, negative = inhibition, hits mostly inhibitors; 6.9% of 320,000 active; AID 504834; also: potency is read from the fitted curve at half-maximal effect
#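 96 h incubation, 37 C, 5% CO2, of luciferase-reporter P. falciparum-infected RBCs (2% hematocrit, 0.05% parasitemia final) with test compounds; endpoint luminescence.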
# Pf growth 48h: P. falciparum growth inhibition at 48 hours (one generation). P. falciparum luciferase growth in erythrocytes, 48 h. AID 504832. 5.9% of 310,000 active. Potency, µM (doses to about 28.7 µM), for the others: at the top dose activity change, negative = inhibition, hits mostly inhibitors; also: potency is read from the fitted curve at half-maximal effect
#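 Erythrocytes infected with P. falciparum carrying an integrated firefly luciferase reporter (2% hematocrit, 0.1% parasitemia final) were exposed to compounds in RPMI 1640 with 0.5% Albumax at 37 C, 5% CO2. Growth inhibition was scored as reduced luminescence.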
# Sm TGR inh: S. mansoni TGR enzyme inhibition; 3% of 360,000 active; Potency, µM (top dose mostly 114 µM), for inactives: at the highest dose activity change, negative = inhibition, actives largely listed as inhibitors; Q962Y6; AID 485364; purified TGR, DTNB reduction, TNB absorbance 405 nm; also: potency is read from the fitted curve at half-maximal effect; nearly all actives have a fitted effect of over 60% in size
#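 TGR 20 nM + NADPH 100 uM (dispensed conc.), cpd preinc 15 min RT; start with NADPH (500 uM addition) then DTNB (15 mM addition). Kinetic TNB absorbance, 405 nm filter. Four-parameter Hill fit across titration.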
# FBPA Giardia inh: Giardia lamblia aldolase inhibition; Potency, µM (doses to about 59.6 µM), inactives show at the highest dose activity, negative = inhibition, usual class: inhibitors; A8B2U2; purified Giardia FBPA; 0.71% of 290,000 active; also: potency is read from the fitted curve at half-maximal effect; nearly all actives have a fitted effect of over 55% in size
# Target sequence (A8B2U2 whole entry, looked up): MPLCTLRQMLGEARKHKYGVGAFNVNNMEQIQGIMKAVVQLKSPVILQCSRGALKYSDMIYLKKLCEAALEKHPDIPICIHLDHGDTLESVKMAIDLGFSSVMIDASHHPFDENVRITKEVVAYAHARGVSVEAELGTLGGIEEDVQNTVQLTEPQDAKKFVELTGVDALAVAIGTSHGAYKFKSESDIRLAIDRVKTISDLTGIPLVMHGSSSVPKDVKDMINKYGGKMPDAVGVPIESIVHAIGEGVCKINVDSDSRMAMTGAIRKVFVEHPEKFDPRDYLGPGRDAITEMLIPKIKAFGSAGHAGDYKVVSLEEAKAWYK
#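 Giardia FBPA (40 nM reagent) was preincubated 10 min at RT with compound (up to 57.5 uM final), then substrate plus GAPDH/TPI/NAD/arsenate coupling system with diaphorase/resazurin was added; resorufin fluorescence (525/598 nm) was read after 20 min.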
# HCMV antiviral: human cytomegalovirus inhibition | 4.5% of 410,000 active | AID 1259415 | activity change, negative = inhibition, % at 57.5 µM | HFF cells, HCMV-luciferase reporter, 72 h; stronger effect = lower value; in the data active = activity change below about -60%; inconclusive = no clear call, values can overlap the other calls; inactive = above about -39%
#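 HFF cells seeded 16 h at 37C, treated with compounds, infected with luciferase-reporter HCMV at MOI 1 PFU/cell; luciferase read at 72 h post infection, normalized to buffer-only and Salinomycin controls.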
# Starred values were filed as active, the others as inactive; u = inconclusive; x = no result shown; [ ] = another dose, or the depositor's remark. Unless noted, calls follow the shape of the dose curve; as a rule, active = well fitted curve in the direction sought with a large enough effect; inconclusive = small, poorly fitted or top-dose-only effect, or another doubt; inactive = no such curve, though single readings can be large; an effect the other way counts as inactive or inconclusive. % is scaled to controls: 0 for no effect and ±100 for the full control effect.
SMILES,Pf growth 96h,Pf growth 48h,Sm TGR inh,FBPA Giardia inh,HCMV antiviral
CCOC(=O)CNC(=O)CSc1nc(N)cc(N)n1,10µM*,-4%,9%,2%,35
COc1ccc(S(=O)CC(=O)Nc2ccc(Cl)cc2Cl)cc1 (centres undefined),44%,13%,-3%,5%,-66*
CC(C)(C)N1C(=O)[C@@H]2[C@H]3C(=CC[C@H]2C1=O)C(=O)[C@H]1O[C@H]1[C@H]3O,x,x,x,0%[12.9 µM],x
CCCCCCCCNC(=S)NCCN1CCCCC1,0%,8.3µM*,-19%,u,-66*
COc1ccc2[nH]c3c(c2c1)CCN1C(=O)C(CC(=O)NC(C)(C)C)C[C@H](C(=O)N(C(C)C)C(C)C)[C@@]31C (some centres undefined),x,x,x,x,-21
CCC1Sc2ccc(S(=O)(=O)Nc3ccc(OC)c(OC)c3)cc2NC1=O (centres undefined),0%,11%,-12%,7%,-76*
Cc1ccc(N2C(=O)CC(Sc3nccc(C)n3)C2=O)cc1 (centres undefined),-6%,-11%,u,5%,-4
O=C(c1cc(-c2ccccc2)n[nH]1)N1CCc2c([nH]c3ccccc23)C1c1ccccn1 (centres undefined),8.3µM*,u,0%,-5%,-2
CCOC(=O)c1[nH]c2ccccc2c1NC(=O)NC(C)C,22%,-4%,0%,2%,44
Cc1ccc(S(=O)(=O)CCc2nnc(NC(=O)CCl)s2)cc1C,-64%,u,5µM*,-3%,-78*
O=C(Cc1c(Cl)cccc1Cl)OCc1ccccn1,u,u,2%,5%,u
Cc1ccc(C)c(NC(=O)Nc2ccc3c(c2)OCO3)c1,51%,169%,5%,x,-2
O=C1CCCN1c1nccs1,6%,7%,8%,7%,-30
c1ccc2c(N3CCCC3)nc(-c3ccncc3)nc2c1,u,u,1%,10%,-33
O=C(Nc1ccc2c3c(cccc13)CC2)c1ccccc1,x,x,x,x,-3
O=C(NC(Cc1ccccc1)C(=O)O)/C(=C/c1ccccc1)NC(=O)c1ccc(Br)o1 (centres undefined),8%,3%,-6%,11%,-10
CCOc1ccc2nc(NC(=O)CN3C(=O)C4CCCCC4C3=O)sc2c1 (centres undefined),37%,37%,-15%,x,18
COc1cccc(N2CCN(C(=S)Nc3ccccc3OC)CC2)c1,9.3µM*,-14%,0%,-2%,2
CC(C)Oc1cc(F)ccc1-c1cc(C(=O)NCc2ccccn2)[nH]n1,x,x,x,x,-76*
CCCCN(C)CCN1C(=O)C2C(C(=O)Nc3cccc(OC)c3)C3C=CC2(O3)C1C(=O)NC1CCCCC1C (centres undefined),u,u,-13%,-6%,18
Cc1noc(NS(=O)(=O)c2ccc(NC(=O)c3ccccc3NS(=O)(=O)c3ccc(F)cc3)cc2)c1C,x,x,x,x,11
CCOC(=O)C1=C(CCl)NC(=O)NC1c1ccc2c(c1)OCO2 (centres undefined),2%,u,8.9µM*,1%,-5
CCCNC1=C(C)C(=O)C2=C(C1=O)C(COC(N)=O)[C@]1(OC)C3NC3CN21 (some centres undefined),0.19µM*,1.3µM*,35µM*,u,-69*
CCOC(=O)C1=C(O)C(=O)N(Cc2ccccc2)CC1,19%,0%,8%,-12%,42
Cc1c(Br)c([N+](=O)[O-])nn1CC(=O)N1CCN(C23CC4CC(CC(C4)C2)C3)CC1,37%,u,10%,3%,-33
SMILES,Pf growth 96h,Pf growth 48h,Sm TGR inh,FBPA Giardia inh,HCMV antiviral
COC(=O)[C@@]1(Cc2ccccc2)[C@H]2c3cc(C(=O)N4CCCC4)n(Cc4ccc(O)c(OC)c4)c3C[C@H]2CN1C(=O)c1ccccc1,x,x,x,-11%,x
CC(NC(=O)CN1CCN(S(=O)(=O)c2ccc(Br)cc2)CC1)c1ccccc1 (centres undefined),-5%,u,-1%,x,1
C[C@@H](C(=O)Nc1cccnc1)n1c(=O)[nH]c2ccccc2c1=O,u,12µM*,0%,x,-9
CC(C)[C@@H](CC(=O)N[C@@H]1CCNC[C@H]1C(=O)N[C@H](CC(=O)N[C@@H](CCC(=O)O)CC(=O)O)Cc1c[nH]c2ccccc12)NC(=O)C[C@H](Cc1c[nH]c2ccccc12)NC(=O)[C@@H]1CCCC[C@H]1N,x,x,x,-22%,x
OC(c1ccc(F)c(F)c1)c1nc(-c2csc3ccccc23)cs1 (centres undefined),x,x,x,x,-19
CC(C)(C)c1ccc(-c2nc(C=O)c3ccccn23)cc1,70%,72%,-19%,-10%,-32
Cc1[nH]c2ccccc2c1N=Nc1ccccc1C(=O)O,10µM*,u,-13%,-6%,93
COc1ccc(Nc2cc(Nc3cc(OC)c(OC)c(OC)c3)ncn2)cc1,6%,u,8%,7%,-90*
CN1CCC(OC(=O)c2ccc(Cl)cc2Cl)CC1,7.4µM*,9%,-20%,-4%,10
O=C(NC1CCCC1)c1ccc(CSc2nc3ccncc3n2Cc2ccccc2F)cc1,x,x,8%,x,30
CC1(Cc2ccccc2OC(F)(F)F)C(=O)Nc2ccc(-c3ccsc3)cc21 (centres undefined),x,x,x,x,-75*
Cc1cc(N2CCOCC2)n2nc(C)c(-c3ccccc3)c2n1,x,-1%,8%,19%,64
COc1cc(C2c3cc4c(cc3OC(C)(N3CCCC3)C2C)OCO4)cc(OC)c1OC (centres undefined),x,x,x,x,-68*
O=c1ccn(-c2cccc(C(F)(F)F)c2)nc1-c1ccn(-c2ccccc2)n1,0%,10µM*,0%,32µM*,-38
CC(=O)Nc1ccc(NC(=O)C(C)Oc2ccc(Cl)cc2Cl)cc1 (centres undefined),26%,u,0%,0%,-25
O=C(COc1ccc(Cl)cc1)NCCNc1ccc([N+](=O)[O-])cc1,3%,19%,-18%,0%,43
COc1ccc(NCc2cccnc2)cc1,-21%,14%,-1%,-1%,-86*
CN(C)Cc1c(O)ccc2c(-c3ccccc3)cc(=O)oc12,9.3µM*,-9%,20%,0%,-35
Cc1cc(C(=O)CCl)c(C)n1-c1c(C)n(C)n(-c2ccccc2)c1=O,6.6µM*,8.3µM*,0%,4%,-35
COc1ccc(CN2CCCC(N3CCN(c4ccc(OC)cc4)CC3)C2)cc1 (centres undefined),-15%,-34%,-6%,-6%,-6
O=C(O)C1C2CC(C(Br)C2Br)C1C(=O)O (centres undefined),x,x,x,x,-30
S=C(NCCc1ccccc1)NN=C1CCCCCC1,u,1%,-1%,-8%,-92*
S=C1NCCc2ccccc2C1c1ccccc1 (centres undefined),u,8.3µM*,-2%,-24%,32
CCCCCCN(C(=O)CCCCCN1C(=O)NC(c2ccc(-c3ccccc3)cc2)C(C(=O)OCc2ccccc2)=C1C)C(C(=O)NCCCC)c1cccc(C(=O)OC)c1 (centres undefined),1.7µM*,1.9µM*,-3%,5%,13
O=C(NCCN1CCN(c2ccc([N+](=O)[O-])cc2)CC1)NCc1ccccc1,26%,7%,u,-2%,-94*

# Assay outcomes from PubChem BioAssay.
